Calls of active or inactive are those of the source. The calls were made as follows: active = hit-call score of the fitted dose curve at least 0.9, where 1 is the maximum; inactive = score below 0.9.
Legend:
Details in all cases: primary human HUVEC with PBMC; actives raise or lower the signal
[1] = read-out: Macrophage colony-stimulating factor (MCSF), CSF1 (gene 1435); experiment: BSK_LPS_MCSF: BioMAP Diversity Plus: LPS Assay for Macrophage colony-stimulating factor (MCSF) Biomarker Activity (AID 2283083)
How it was run: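 HUVEC + PBMC co-culture (human primary), 24 h post-dose; M-CSF by ELISA; gain/loss of signal fitted bidirectionally vs DMSO baseline.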

[2] = read-out: Tissue Factor, F3 (gene 2152); experiment: BSK_LPS_TissueFactor: BioMAP Diversity Plus: LPS Assay for Tissue Factor Biomarker Activity (AID 2283084)
How it was run: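 HUVEC/PBMC co-culture, LPS-activated; CD142 ELISA read 24 h post-dose; bidirectional curve fit vs DMSO negative control.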

[3] = read-out: Tumor necrosis factor (Homo sapiens) (UniProt P01375); experiment: BSK_LPS_TNFa: BioMAP Diversity Plus: LPS Assay for Tumour Necrosis Factor alpha (TNFa) Biomarker Activity (AID 2283085)
How it was run: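 Primary human vascular co-culture of HUVEC and PBMC; TNFa ELISA 24 h after treatment, analysed as increase or decrease relative to DMSO control.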

[4] = read-out: Vascular cell adhesion molecule 1 (VCAM1), VCAM1 (gene 7412); experiment: BSK_LPS_VCAM1: BioMAP Diversity Plus: LPS Assay for Vascular cell adhesion molecule 1 (VCAM1) Biomarker Activity (AID 2283086)
How it was run: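 Primary human vascular co-culture (umbilical vein endothelium plus PBMC) stimulated with LPS received chemical; 24 h later VCAM-1 was read by ELISA. Overt cytotoxicity was assessed by sulforhodamine B staining of parallel cultures at the same time point.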

CD38, CD38 (gene 952) = experiment: BSK_SAg_CD38: BioMAP Diversity Plus: SAg Assay for CD38 Biomarker Activity (AID 2283087)
How it was run: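 Fluorescence ELISA of cell-surface CD38 served as the read-out, with either increase or decrease fitted against DMSO controls. Cells were a human umbilical vein endothelium plus PBMC co-culture under SEB/TSST-1 stimulation, measured 24 h after dosing.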

CD40, CD40 (gene 958) = experiment: BSK_SAg_CD40: BioMAP Diversity Plus: SAg Assay for CD40 Biomarker Activity (AID 2283088)
How it was run: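 HUVEC/PBMC co-culture, 24 h post-dose; CD40 by ELISA, fluorescence intensity; bidirectional fit vs DMSO negative control.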

CD69, CD69 (gene 969) = experiment: BSK_SAg_CD69: BioMAP Diversity Plus: SAg Assay for CD69 Biomarker Activity (AID 2283089);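 as to AC50: cell surface CD69 protein quantified by ELISA with fluorescence detection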
How it was run: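 Endothelial/PBMC co-culture; chemical added; 24 h incubation; CD69 ELISA with fluorescence detection; bidirectional fit vs DMSO.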

[5] = read-out: Monocyte Chemoattractant Protein-1 (MCP1), CCL2 (gene 6347); experiment: BSK_SAg_MCP1: BioMAP Diversity Plus: SAg Assay for Monocyte Chemoattractant Protein-1 (MCP1) Biomarker Activity (AID 2283090)
How it was run: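 MCP-1 levels in the endothelial–PBMC SAg co-culture were quantified by ELISA at 24 h post-dosing; both increases and decreases versus DMSO scored. Cytotoxicity monitored by SRB total protein in parallel cultures.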

[6] = read-out: E-selectin (Homo sapiens) (UniProt P16581); experiment: BSK_SAg_Eselectin: BioMAP Diversity Plus: SAg Assay for Eselectin Biomarker Activity (AID 2283091)
How it was run: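 E-selectin ELISA readout at 24 h post-dosing in human umbilical vein endothelial cell/PBMC co-culture; gain or loss of signal fitted relative to DMSO baseline.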

[7] = read-out: Monokine induced gamma interferon (MIG), CXCL9 (gene 4283); experiment: BSK_SAg_MIG: BioMAP Diversity Plus: SAg Assay for Monokine induced gamma interferon (MIG) Biomarker Activity (AID 2283092)
How it was run: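 Measures CXCL9 protein by ELISA in a human vascular primary-cell co-culture (umbilical vein endothelium with PBMC) 24 h after chemical addition. Activity is scored up or down from the DMSO control.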

Measured: AC50

Tumor necrosis factor (Homo sapiens), sequence (P01375 whole entry, looked up): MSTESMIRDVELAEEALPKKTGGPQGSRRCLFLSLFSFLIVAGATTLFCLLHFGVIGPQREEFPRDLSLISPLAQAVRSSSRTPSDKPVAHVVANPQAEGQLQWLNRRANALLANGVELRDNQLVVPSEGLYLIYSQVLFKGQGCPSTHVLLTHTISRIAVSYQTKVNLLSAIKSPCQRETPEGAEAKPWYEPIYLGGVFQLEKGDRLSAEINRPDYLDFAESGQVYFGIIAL
E-selectin (Homo sapiens), sequence (P16581 whole entry, looked up): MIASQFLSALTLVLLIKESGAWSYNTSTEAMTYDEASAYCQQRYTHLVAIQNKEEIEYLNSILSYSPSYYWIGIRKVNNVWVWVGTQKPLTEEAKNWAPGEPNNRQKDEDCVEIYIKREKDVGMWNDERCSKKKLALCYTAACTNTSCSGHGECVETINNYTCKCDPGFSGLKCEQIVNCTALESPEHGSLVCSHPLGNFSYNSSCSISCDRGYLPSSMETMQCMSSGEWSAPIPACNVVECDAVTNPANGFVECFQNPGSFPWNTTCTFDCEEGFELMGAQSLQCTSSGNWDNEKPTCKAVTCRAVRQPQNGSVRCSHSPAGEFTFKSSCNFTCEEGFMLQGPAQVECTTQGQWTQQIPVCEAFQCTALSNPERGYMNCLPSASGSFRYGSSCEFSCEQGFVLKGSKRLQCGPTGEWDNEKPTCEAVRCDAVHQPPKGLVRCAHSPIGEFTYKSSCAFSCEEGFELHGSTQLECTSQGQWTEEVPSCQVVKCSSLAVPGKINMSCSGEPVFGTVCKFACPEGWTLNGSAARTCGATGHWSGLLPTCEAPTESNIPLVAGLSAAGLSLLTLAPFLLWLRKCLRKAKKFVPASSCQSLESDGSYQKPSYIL

CC[C@@H]1C[C@H](N(Cc2cc(C(F)(F)F)cc(C(F)(F)F)c2)C(C)=O)c2cc(C(F)(F)F)ccc2N1C(=O)OC(C)C
inactive: all assays above

CCCCCCCCOC(=O)c1cc(O)c(O)c(O)c1
active: [1] 31.9 µM | [2] 32.4 µM | [3] 32.3 µM | [4] 30.6 µM | CD38, CD38 (gene 952) 13.1 µM | CD40, CD40 (gene 958) 14.8 µM | CD69, CD69 (gene 969) 16.6 µM | [5] 20 µM | [6] 16 µM | [7] 30.4 µM

O=C(O)Cc1cc(I)c(Oc2ccc(O)c(I)c2)c(I)c1
active: [3] 13 µM | [6] 20 µM
inactive: all other assays above

Cc1oc2c(NC(=O)c3c(Cl)cccc3Cl)cccc2c1C(C)(C)O
active: [2] 4.5 µM | CD38, CD38 (gene 952) 21.3 µM | CD40, CD40 (gene 958) 20.9 µM | CD69, CD69 (gene 969) 19.2 µM | [5] 7.57 µM | [6] 7.6 µM
inactive: [1] | [3] | [4] | [7]

Clc1cc(Cl)c2c(c1)N=C1CCCCCN1C2
inactive: all assays above

Cc1ccc(C(C)C)cc1
inactive: all assays above

O=C1O[C@H]([C@@H](O)CO)C(O)=C1O
inactive: all assays above

CN(C[C@@H](CC[N+]12CCC(C3CCCCC3)(CC1)CC2)c1ccc(Cl)c(Cl)c1)C(=O)c1cc(C(F)(F)F)cc(C(F)(F)F)c1
active: [1] 23.6 µM | [2] 25 µM | [3] 13.7 µM | [4] 31.3 µM | CD38, CD38 (gene 952) 13.3 µM | CD40, CD40 (gene 958) 20 µM | CD69, CD69 (gene 969) 21.9 µM | [5] 17.1 µM | [6] 13.3 µM | [7] 27.8 µM

CCN(CC)C(=O)c1cc(S(=O)(=O)Cc2ccccc2)c(N2CCC(c3ccccc3)CC2)cc1N(CC)CCN(C)C
active: [1] 11.8 µM | [2] 33.5 µM | [3] 12.4 µM | [4] 11.5 µM | CD38, CD38 (gene 952) 9.58 µM | CD40, CD40 (gene 958) 10.4 µM | CD69, CD69 (gene 969) 9.82 µM | [5] 11.8 µM | [6] 11.4 µM | [7] 15.2 µM

CN1C(=O)CC[C@H]1c1cccnc1
inactive: all assays above

CCCOC(=O)c1cc(O)c(O)c(O)c1
active: [5] 29 µM | [6] 14.3 µM
inactive: all other assays above

c1ccc(C[n+]2cccc3ccccc32)cc1
inactive: all assays above

CC1(C)NC(=O)N(c2ccc([N+](=O)[O-])c(C(F)(F)F)c2)C1=O
inactive: all assays above

OCCO
not listed: CD40, CD40 (gene 958)
inactive: all other assays above

NCc1cccc(C2CCN(C(=O)c3ccc(C#Cc4ccccc4F)o3)CC2)c1
active: [1] 26 µM | [2] 28.2 µM | [3] 27.7 µM | [4] 24.6 µM | CD38, CD38 (gene 952) 17.4 µM | CD40, CD40 (gene 958) 15.3 µM | CD69, CD69 (gene 969) 22.1 µM | [5] 28 µM | [6] 23.8 µM | [7] 35.1 µM

O=C1c2ccccc2C(=O)N1CCc1noc(-c2ccc(CN3CCCCCC3)s2)n1
active: [6] 16.9 µM
inactive: all other assays above

CN(C)C(=O)C1(N2CCCCC2)CCN(CC[C@@]2(c3ccc(Cl)c(Cl)c3)CN(C(=O)c3ccccc3)CCO2)CC1
active: [1] 20.8 µM | [2] 31.2 µM | [3] 35.4 µM | [4] 26.6 µM | CD38, CD38 (gene 952) 21.3 µM | CD40, CD40 (gene 958) 18.9 µM | CD69, CD69 (gene 969) 16.5 µM | [5] 22.2 µM | [6] 28.3 µM | [7] 31.7 µM

COc1ccc2cc(S(=O)(=O)N[C@H](CC(=O)N[C@H](Cc3ccc(CN4[C@H](C)CCC[C@@H]4C)cc3)C(=O)N(C)C(C)C)c3ccc4c(c3)OCO4)ccc2c1
active: [1] 19.1 µM | [2] 33.9 µM | [3] 33.6 µM | [4] 11.3 µM | CD38, CD38 (gene 952) 26.2 µM | CD40, CD40 (gene 958) 24 µM | CD69, CD69 (gene 969) 24.5 µM | [5] 19.1 µM | [6] 31.7 µM | [7] 35.2 µM

O=C1CCC(C2CCCCC2)CC1
inactive: all assays above

O=c1ccc2ccccc2o1
inactive: all assays above

COc1cc(C(=O)NC2CCN(C)CC2)ccc1Nc1ncc2c(n1)N(C1CCCC1)CC(F)(F)C(=O)N2C
active: [1] 14 µM | [2] 12.1 µM | [3] 15.1 µM | [4] 11.2 µM | CD38, CD38 (gene 952) 11.6 µM | CD40, CD40 (gene 958) 16.6 µM | CD69, CD69 (gene 969) 10.8 µM | [5] 13.9 µM | [6] 11.4 µM | [7] 14.4 µM

O=c1c(-c2ccc(O)cc2)coc2cc(O)cc(O)c12
active: [1] 14.8 µM | [2] 13.2 µM | [3] 15.8 µM | [4] 13.9 µM | CD38, CD38 (gene 952) 25.1 µM | CD40, CD40 (gene 958) 25.6 µM | CD69, CD69 (gene 969) 20 µM | [5] 18.7 µM | [6] 24.9 µM | [7] 29.7 µM

Cc1cccc2ccccc12
not listed: CD40, CD40 (gene 958)
inactive: all other assays above

OC12N=C(c3ccccc3)SC1Cc1cc(Cl)ccc12 (centres undefined)
active: [4] 10.3 µM | CD40, CD40 (gene 958) 20 µM
inactive: all other assays above

CC(C)(C)c1cc(/C=C2\SC(N)=NC2=O)cc(C(C)(C)C)c1O
active: [1] 16 µM | [2] 25.1 µM | [3] 11.7 µM | [4] 15.6 µM | CD38, CD38 (gene 952) 12.2 µM | CD40, CD40 (gene 958) 17.4 µM | CD69, CD69 (gene 969) 20 µM | [5] 12.7 µM | [6] 7.42 µM | [7] 27.6 µM

CCCCCCCCCC(=O)O
inactive: all assays above

O=C(OCCCCCCOC(=O)c1ccccc1)c1ccccc1
active: [3] 4.86 µM
inactive: all other assays above

Cc1ncc(CO)c(CO)c1O
inactive: all assays above

CCCCCCCCN(C)CCCCCCCC
inactive: all assays above

CCCCCCCCCCCCO
active: [1] 32.2 µM | [2] 19.8 µM | [3] 29.7 µM | [4] 19.8 µM | CD38, CD38 (gene 952) 34.7 µM | CD69, CD69 (gene 969) 31 µM | [5] 30.4 µM | [6] 31.7 µM | [7] 36.3 µM

O=C(O)c1ccccc1C(=O)OCc1ccccc1
not listed: CD40, CD40 (gene 958)
inactive: all other assays above

CC/C(=C(/CC)c1ccc(O)cc1)c1ccc(O)cc1
active: [1] 15.2 µM | [2] 29.9 µM | [3] 32.3 µM | [4] 26.8 µM | CD38, CD38 (gene 952) 19 µM | CD40, CD40 (gene 958) 17.8 µM | CD69, CD69 (gene 969) 25.1 µM | [5] 21.6 µM | [6] 8.84 µM | [7] 31.9 µM

CCOC(=O)O[C@H](C)OC(=O)c1ccc2c(c1)cc(C(=O)NC1CCN(C(C)C)CC1)n2Cc1cc(-c2ccc(Cl)s2)on1
active: [1] 6.43 µM | [2] 10.9 µM | [3] 10.1 µM | [4] 6.25 µM | CD38, CD38 (gene 952) 7.17 µM | CD40, CD40 (gene 958) 6.99 µM | CD69, CD69 (gene 969) 6.44 µM | [5] 7.11 µM | [6] 8.76 µM | [7] 8.05 µM

Cc1occc1C(=O)Nc1ccc(C(=O)N2CCC(F)(F)/C(=C\C(=O)N3CCC(N4CCCCC4)CC3)c3ccccc32)cc1
not listed: CD40, CD40 (gene 958) | [7]
inactive: all other assays above

Source: PubChem BioAssay (EPA / NIEHS)
